# Test results as given in PubChem BioAssay AID485360 (National Center for Advancing Translational Sciences (NCATS), 2010).
# The whole screen tested about 230,000 compounds, of which about 1,500 (0.65%) were called active. Roughly 3% stayed inconclusive and do not appear here. The call rests on the fitted dose curve; in most records, active means well fitted inhibition curve with a large enough effect; inconclusive means small, poorly fitted or top-dose-only effect; inactive means no such curve, though single readings can be large or run the other way. The list comes from a sample in which actives are over-represented; it also holds similar structures and randomly drawn compounds. Where a call stands in place of a potency, no number is given.
# Target: Lethal(3)malignant brain tumor-like protein 1 (Homo sapiens) (UniProt Q9Y468)
# Assay: qHTS Assay for the Inhibitors of L3MBTL1; further: nearly all actives have a fitted effect of over 60% in size
# Conditions: AlphaScreen L3MBTL1–H3K9me1 peptide binding; series mostly up to 57.1 µM
# Procedure, shortened: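 AlphaScreen proximity signal between nickel-chelate acceptor and streptavidin donor beads (final 10 ug/mL) reports binding of 50 nM L3MBTL1 to 75 nM biotin-H3 K9me1 peptide; complex incubated with compounds 30 min at room temperature; cefsulodin titration as control.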
# Potency means the concentration at half of the fitted maximal effect.
# Chain of Lethal(3)malignant brain tumor-like protein 1 (Homo sapiens) (Q9Y468 whole entry, looked up): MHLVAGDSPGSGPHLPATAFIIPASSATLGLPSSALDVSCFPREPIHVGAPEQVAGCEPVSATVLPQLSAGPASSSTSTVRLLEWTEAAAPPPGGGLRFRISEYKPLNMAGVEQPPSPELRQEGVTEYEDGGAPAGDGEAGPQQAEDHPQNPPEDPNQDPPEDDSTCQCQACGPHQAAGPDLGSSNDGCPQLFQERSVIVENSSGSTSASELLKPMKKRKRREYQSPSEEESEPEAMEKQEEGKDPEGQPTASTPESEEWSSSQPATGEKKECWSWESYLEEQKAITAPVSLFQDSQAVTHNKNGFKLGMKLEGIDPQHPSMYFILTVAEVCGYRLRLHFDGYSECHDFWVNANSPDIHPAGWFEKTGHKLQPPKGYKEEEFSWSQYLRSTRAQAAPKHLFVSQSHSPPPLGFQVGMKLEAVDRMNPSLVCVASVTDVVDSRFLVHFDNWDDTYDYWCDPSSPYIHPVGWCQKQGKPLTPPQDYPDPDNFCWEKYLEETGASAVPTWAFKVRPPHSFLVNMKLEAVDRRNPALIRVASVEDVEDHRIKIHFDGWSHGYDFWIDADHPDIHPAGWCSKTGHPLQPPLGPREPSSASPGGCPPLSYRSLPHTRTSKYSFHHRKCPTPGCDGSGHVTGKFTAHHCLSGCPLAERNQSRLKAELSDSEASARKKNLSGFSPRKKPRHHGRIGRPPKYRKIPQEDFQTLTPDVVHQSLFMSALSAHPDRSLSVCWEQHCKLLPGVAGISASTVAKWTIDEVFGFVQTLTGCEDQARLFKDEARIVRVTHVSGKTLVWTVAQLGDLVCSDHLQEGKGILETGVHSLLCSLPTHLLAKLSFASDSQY
Structure (SMILES),Potency,"activity, negative = inhibition"
Cc1c(OC(C)C(=O)NCC2CCC(C(=O)O)CC2)ccc2c1oc(=O)c1ccccc12 (centres undefined),inactive,–
CCOC(=O)c1sc2nc(CSc3ccccc3)[nH]c(=O)c2c1C,inactive,–
O=C1c2ccccc2C(=O)c2c1cccc2N1CCN(CCO)CC1,inactive,–
COc1ccc(/C=N/Nc2nc3ccccc3c(=O)[nH]2)cc1,inactive,–
COc1ccc2c(C(=O)c3ccc(C)cc3)n(CCC(N)=O)[n+]([O-])c2c1,inactive,–
O=C(Nc1ncccc1O)c1ccc(C(=O)c2ccccc2)cc1,inactive,–
O=c1cc(N2CCN(Cc3ccccc3)CC2)c(-c2ccccc2)n[nH]1,inactive,–
Cc1c(NS(=O)(=O)c2ccc(NC3CCCC3)c([N+](=O)[O-])c2)c(=O)n(-c2ccccc2)n1C,inactive,–
CCOC(=O)C(Cc1ccc(N)cc1)N1C(=O)c2ccccc2C1=O (centres undefined),inactive,–
CSc1nc(-c2ccco2)nn1C(=O)CCc1ccccc1,inactive,–
CC1CCCN(C(=O)c2cc(-c3ccco3)nc3ccccc23)C1 (centres undefined),inactive,–
Cc1nc2sc(C(c3ccco3)N3CCOCC3)c(O)n2n1 (centres undefined),inactive,–
CCOC(=O)c1cn[nH]c1NC(=S)Nc1ccccc1,inactive,–
Cc1csc(SCC(=O)N(c2ccccc2)C(C)C)n1,inactive,–
C=CCOc1cccc(C2NC(=O)c3ccccc3O2)c1 (centres undefined),inactive,–
Cc1ccccc1NC(=O)CSC(=O)c1ccccc1,inactive,–
CC(C)[C@H](NC(=O)N1c2ccccc2NC(=O)[C@@H]1C(C)C)C(=O)N[C@H](C(=O)O)c1ccccc1,inactive,–
CC[C@@]1(C(=O)OC)N[C@H](CN(C)C(C)=O)[C@@H]2C(=O)N(C)C(=O)[C@@H]21,inactive,–
COc1ccc(Cc2nnc(N/N=C/c3ccccc3O)[nH]c2=O)cc1OC,8.91 µM (active),–
CCCN=C1N(C)C[C@@H]2[C@@H]3C(=O)N(Cc4ccccc4)C(=O)[C@@H]3[C@](C)(C(=O)OC)N12,inactive,–
O=C1CCCC(O)=C1N=Nc1ccc2ncsc2c1,25.1 µM (active),–
CCCCOC(=O)Nc1nccs1,8.91 µM (active),–

Structure (SMILES),Potency,"activity, negative = inhibition"
CCOc1cccc(NC(=O)CC#N)c1,–,-26.1% [at 11.4 µM] (inactive)
COc1cc(CN2CCC(C(N)=O)CC2)ccc1OCc1ccccc1,inactive,–
O=C(OCC(=O)N1CCCCCC1)c1cnc(Cl)c(Cl)c1,inactive,–
COc1ccccc1Nc1nc(N)nc(CN(C)C2CCCCC2)n1,15.8 µM (active),–
Cc1ccccc1NC(=O)CN1C(=O)N/C(=C\c2cccn2-c2cccc(C(=O)O)c2)C1=O,3.55 µM (active),–
O=[N+]([O-])c1ccc2c(c1)Nc1nc3ccccc3nc1N2,inactive,–
Cc1ccc(S(=O)(=O)NCCC(=O)OCC(=O)N(C)c2ccccc2)cc1,inactive,–
Oc1ccc(N=Cc2sc3ccccc3c2Cl)cc1,31.6 µM (active),–
O=C1N/C(=C/c2cccn2-c2ccccc2)C(=O)N1c1cccc(Cl)c1,inactive,–
O=C(CC1N=C2c3ccccc3N=C(SCc3ccccc3Cl)N2C1=O)NCc1ccco1 (centres undefined),inactive,–
CCOC(=O)c1sc2nc(C)[nH]c(=O)c2c1C,inactive,–
Cc1cccc(-n2ncc3c(=O)[nH]c(SCC(=O)Nc4cc(C)on4)nc32)c1,inactive,–
CC(C)(C)OC(=O)NCCCCCNC(=O)c1nc[nH]c1C(=O)NCc1ccccc1,inactive,–
CCOC(=O)/C=c1\s/c(=C\c2ccccc2OC)c(=O)n1CC(=O)N1CCOCC1,inactive,–
Cc1cc(C)cc(NS(=O)(=O)Cc2ccccc2)c1,inactive,–
Cc1ccc(-c2nnc(-c3ccc(NC(=O)c4cccs4)cc3)o2)cc1,inactive,–
O=C(COC(=O)c1ccco1)Nc1ccc(Cl)cn1,inactive,–
NC(=O)c1ccc(Nc2ccc3nonc3c2[N+](=O)[O-])cc1,inactive,–
Cc1c(C(=O)N/N=C/c2ccccc2)[nH]c2c([N+](=O)[O-])cccc12,inactive,–
CN(C)c1ccc(Nc2c3c4c(cccc4n(C)c2=O)C(=O)c2ccccc2-3)cc1,7.94 µM (active),–
CCOc1ccc(NC(=O)CCC(=O)N/N=C/c2ccc([N+](=O)[O-])s2)cc1,inactive,–
Cc1nnc(SCC(=O)Nc2cccc(N)c2)n1-c1ccccc1,inactive,–

Structure (SMILES),Potency,"activity, negative = inhibition"
CC(C)Cn1c(SCC(=O)Nc2ccc(Cl)cc2F)nc(O)cc1=O,inactive,–
COc1ccccc1N1CC(C(=O)NCCN2C(=O)S/C(=C\c3cccnc3)C2=O)CC1=O (centres undefined),inactive,–
CC(Sc1ccccc1F)C(=O)Nc1cccc(S(=O)(=O)N2CCOCC2)c1 (centres undefined),inactive,–
Cc1ccc(Cn2c(C)nc3c(c2=O)c2nc4ccccc4nc2n3Cc2ccco2)cc1,17.8 µM (active),–
CCc1ccc(NC(=O)c2ccc(Cn3cc([N+](=O)[O-])cn3)cc2)cc1,inactive,–
Cc1occc1C(=O)Nc1cccc(S(=O)(=O)N2CCOCC2)c1,inactive,–
N#Cc1ccccc1CN1C(=O)S/C(=C/c2cccn2-c2cccc(C(=O)O)c2)C1=O,22.4 µM (active),–
Cc1occc1-c1nnc(SCC(=O)NC2(C#N)CCCC2)n1C,inactive,–
COCC(=O)N1CCCC(C(=O)c2ccc(C(F)(F)F)cc2)C1 (centres undefined),inactive,–
CCN(C(=O)Cc1nc(N)n[nH]1)C1(C(=O)Nc2ccccc2)CCCCC1,11.2 µM (active),–
COc1ccc(C(=O)COC(=O)C(O)c2ccccc2)c(OC)c1 (centres undefined),inactive,–
Cc1c(NC(=O)/C=C/C(=O)O)cccc1[N+](=O)[O-],inactive,–
COc1cccc2c(C)c(C(=O)O)[nH]c12,25.1 µM (active),–
COC(=O)[C@]1(Cc2ccccc2)N[C@H](CN(C)S(=O)(=O)c2ccc(OC(F)(F)F)cc2)[C@@H]2C(=O)N(C)C(=O)[C@@H]21,inactive,–
COc1ccccc1-c1sc2ccccc2c1C#CC1(O)CCCCC1,inactive,–
COc1ccc(CCNC(=O)COC(=O)c2cnc(Cl)c(Cl)c2)cc1,inactive,–
CCOc1cc(N2CCOCC2)c(OCC)cc1NC(=O)COc1cccc2cccnc12,inactive,–
O=C(COC(=O)c1cccnc1Cl)NC12CC3CC(CC(C3)C1)C2,inactive,–
Oc1c(C(c2ccccn2)N2CCOCC2)ccc2cccnc12 (centres undefined),8.91 µM (active),–
O=C1N/C(=C/c2cccs2)C(=O)N1Cc1ccc(F)cc1,inactive,–
